Inconclusive results are not listed. Activity calls are given as the source filed them. Unless noted, calls come from the whole dose curve; as a rule, active = well fitted curve in the direction sought with a large enough effect; inconclusive = small, poorly fitted or top-dose-only effect, or another doubt; inactive = no such curve, though single readings can be large; an effect the other way counts as inactive or inconclusive.

Experiment [1] can be described thus: Cell Viability - LYMP2-023 (AID 975).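 Note: cellular ATP measured by luciferase luminescence as viability proxy; cells exposed to compound for 24 hours at 37 °C; plate controls were DMSO only for no effect and 92 µM tetraoctylammonium bromide control for full effect; nearly all actives have a fitted effect of over 55% in size.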 A digest of the protocol:
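CellTiter-Glo luminescence after 30 min at room temperature; decrease in intracellular ATP reflects toxicity. Cells: human lymphoblastoid line, 2500/well, 24 hr compound exposure at 37 C. AC50 fitted to standard Hill equation from concentration-response.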

Experiment [2] is described as follows: Cell Viability - LYMP2-025 (AID 976).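 Note: plate controls were DMSO only for no effect and tetraoctylammonium bromide control for full effect.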 A digest of the protocol:
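CellTiter-Glo luminescence (cellular ATP) after 24 h compound exposure at 37 C; LYMP2-025 human lymphoblastoid cells, 2500/well, complete medium. Tetraoctylammonium bromide positive control. AC50 by Hill equation fit of qHTS concentration-response.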

Experiment [3] is described as follows: Cell Viability - LYMP2-002 (AID 977).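 Note: plate controls were DMSO only for no effect and 92 µM tetraoctylammonium bromide for full effect.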 A digest of the protocol: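 Human lymphoblastoid cells, 2500/well, complete medium; 5 h 37 C settle; compound 24 h 37 C; CellTiter-Glo, 30 min RT; luminescence. Decrease in ATP = cytotoxicity; AC50 via Hill equation.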
Experiment [4] in a line: Cell Viability - LYMP2-006 (AID 978).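 Note: cells exposed to compound for 24 hours; % is set by controls: 0 for no effect and ±100 for the full control effect; nearly all actives have a fitted effect of over 60% in size.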 A digest of the protocol: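 Cells are seeded at 2500 per well and rested 5 hr at 37 C. Compounds are added across a concentration series for 24 hr at 37 C, after which ATP is quantified by luciferase luminescence.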
The nature of experiment [5]: Cell Viability - LYMP2-007 (AID 979).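 Note: cells exposed to compound for 24 h before reading; 0% = DMSO only and the negative end = 92 µM tetraoctylammonium bromide; nearly all actives have a fitted effect of over 60% in size.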 A digest of the protocol: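 qHTS cytotoxicity: 2500 cells/well, 5 hr 37 C settle, compound 24 hr 37 C, CellTiter-Glo 30 min RT, luminescence. Decrease in ATP = toxicity. AC50 by standard Hill equation; tetraoctylammonium bromide positive control.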
Experiment [6] is described as follows: Cell Viability - LYMP2-012 (AID 982).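 Note: cellular ATP by luciferase luminescence where a drop means cytotoxicity; cells exposed to compound for one day before reading; 0% = DMSO only and full loss = 92 µM tetraoctylammonium bromide; nearly all actives have a fitted effect of over 55% in size.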
Experiment [7] is described as follows: Cell Viability - LYMP2-014 (AID 983).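 Note: plate controls were DMSO only for no effect and 92 µM tetraoctylammonium bromide for full effect; nearly all actives have a fitted effect of over 50% in size.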 The essentials: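 2500 cells/well, 5 hr 37 C; cpd 24 hr 37 C, complete medium; CellTiter-Glo 30 min RT, luminescence; ATP loss = toxicity; AC50 via Hill eqn; tetraoctylammonium bromide positive control.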
Experiment [8] is described as follows: Cell Viability - LYMP2-016 (AID 984).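 Note: cells exposed to compound for 24 hours at 37 °C; % is set by controls: 0 for no effect and ±100 for the full control effect; nearly all actives have a fitted effect of over 55% in size.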 The essentials:
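Cells were seeded at 2500 per well and rested 5 hr before a 24 hr compound exposure at 37 C. Viability was then gauged as cellular ATP by luciferase luminescence, with AC50 values fitted to the Hill equation.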

A short description of experiment [9]: Cell Viability - LYMP2-018 (AID 985).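 Note: plate controls were DMSO only for no effect and tetraoctylammonium bromide at 92 µM for full effect; nearly all actives have a fitted effect of over 50% in size.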 The essentials:
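2500 cells/well; 5 hr 37 C; cmpd 24 hr 37 C, complete medium; CellTiter-Glo 30 min RT; luminescence. Tetraoctylammonium bromide positive control. AC50 via Hill fit.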

Experiment [10] can be described thus: Cell Viability - LYMP2-022 (AID 987).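 Note: 0% = DMSO alone and full effect = tetraoctylammonium bromide at 92 µM; nearly all actives have a fitted effect of over 55% in size.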 The essentials:
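Luminescent ATP read-out (CellTiter-Glo, 30 min, RT) after 24 hr, 37 C compound exposure of 2500 human lymphoblastoid cells/well in complete medium. Cytotoxicity taken as concentration-dependent ATP loss; AC50 from standard Hill equation.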

A short description of experiment [11]: Cell Viability - LYMP2-024 (AID 988).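 Note: plate controls were DMSO only for no effect and 92 µM tetraoctylammonium bromide for full effect; nearly all actives have a fitted effect of over 60% in size.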 A digest of the protocol:
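ATP-based luminescence (CellTiter-Glo, 30 min RT) after 24 h compound exposure at 37 C of 2500 lymphoblastoid cells/well; decrease in ATP taken as cytotoxicity. qHTS concentration-response fitted to standard Hill equation for AC50.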

Experiment [12] in a line: Cell Viability - LYMP2-026 (AID 989). Note: % is set by controls: 0 for no effect and ±100 for the full control effect; nearly all actives have a fitted effect of over 50% in size. A digest of the protocol:
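qHTS cytotoxicity: 2500 cells/well, 5 hr 37 C, compound 24 hr 37 C, CellTiter-Glo 30 min RT, luminescence. Tetraoctylammonium bromide positive control. AC50 via standard Hill fit.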

Experiment [13] in a line: Cell Viability - LYMP1-002 - Assay at 24 hr (AID 993). Note: % is set by controls: 0 for no effect and ±100 for the full control effect. A digest of the protocol:
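CellTiter-Glo luminescence (intracellular ATP) after 24 h compound exposure, 37 C, in LYMP1-002 human lymphoblastoid cells; decreased ATP taken as cytotoxicity. AC50 from standard Hill fit of concentration-response curves.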

A short description of experiment [14]: Cell Viability - LYMP1-002 - Assay at 40 hr (AID 994).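 Note: 0% = DMSO only and full inhibition = 92 µM tetraoctylammonium bromide; nearly all actives have a fitted effect of over 60% in size.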 The essentials:
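qHTS cytotoxicity; 2500 cells/well, 5 hr 37 C settle, compound 40 hr 37 C. CellTiter-Glo, 30 min RT, luminescence (ATP). Concentration-response, Hill fit → AC50. Pos. ctrl tetraoctylammonium bromide.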

A short description of experiment [15]: qHTS Assay for Lipid Storage Modulators (AID 1519; calls by dose curve; for activity change, negative = inhibition: % is set by controls: 0 for no effect and ±100 for the full control effect). The settings on record: Drosophila S3 cells, BODIPY lipid droplet/cell ratio, laser cytometry, cells loaded with oleic acid. A digest of the protocol: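 Cells seeded at 5,000 per well were treated with compounds over a concentration series and loaded with oleic acid (400 uM, as added). Lipid droplet fluorescence (488 nm excitation, 500-530 nm channel) was read by laser-scanning cytometry and normalized to 20 uM Triacsin C.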

Experiment [16] concerns the target DNA repair nuclease/redox regulator APEX1 (Homo sapiens) (UniProt P27695). The experiment is described as follows: qHTS Validation Assay for Inhibitors of the Human Apurinic/apyrimidinic Endonuclease 1 (APE1) (AID 1705;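 note: TAMRA fluorescence gain over two minutes as APE1 cuts a quenched THF abasic duplex; % is set by controls: 0 for no effect and ±100 for the full control effect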). A digest of the protocol:
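qHTS, 1536-well. APE1 + cpd 15 min RT → 50 nM TAMRA/BHQ-2 THF-abasic dsDNA substrate → kinetic fluorescence, 3 reads/60 s; delta(read3−read1) = reaction progress. No-enzyme buffer = negative control.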
(In general: Quantitative high-throughput screening tests each substance at several concentrations.)

A short description of experiment [17]: Counterscreen for APE1 Inhibitors: Fluorescent Dye Displacement Validation Assay (AID 1707).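 Note: plate controls were ThO with dsDNA and no compound for no effect and ThO without dsDNA for full effect.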 A digest of the protocol: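 Counterscreen flags promiscuous DNA binders: compounds displacing ThO from duplex DNA (abasic THF site, 50 nM) reduce 540 nm emission (480 nm excitation). ThO 250 nM final; Tris-HCl pH 7.5 with NaCl, MgCl2 and Tween-20.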
The target in experiment [18] is Alpha-galactosidase A (Homo sapiens) (UniProt P06280). The experiment is described as follows: Counterscreen for Glucocerebrosidase Inhibitors: qHTS Assay for Human alpha-Galactosidase at pH 4.5 (AID 992). Note: 0% is about no effect. A digest of the protocol:
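Fluorogenic 1536-well qHTS at pH 4.5 (citrate, Tween-20): 2 nM enzyme, 80 uM 4-MU-alpha-galactoside, 20 min room temperature, NaOH/glycine stop. Titration 0.7 nM to 77 uM, data normalized to no-enzyme and full-activity controls, Hill-fitted AC50.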
(A counterscreen serves to expose hits that act by an unwanted route or on another target.)

Experiment [19] addresses alpha-glucosidase (Oryza sativa, rice) (UniProt Q653V4). The experiment is described as follows: Counterscreen for Glucocerebrosidase Inhibitors: qHTS Assay for Rice alpha-Glucosidase at pH 5.0 (AID 997).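 Note: 0% = full activity with enzyme and -100% = basal without enzyme.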 A digest of the protocol: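 Endpoint fluorogenic assay at pH 5.0: compounds (0.7 nM to 77 uM) titrated against 4 nM rice enzyme and 400 uM 4-MU-alpha-glucoside for 20 min at room temperature; NaOH/glycine stop, read ex 365/em 440 nm, Hill-fitted AC50.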

Where [20] appears, read: measured here: cell count channel max response.
Setting [21] is: measured here: lipid channel max response.

Chain of DNA repair nuclease/redox regulator APEX1 (Homo sapiens) (P27695 whole entry, looked up): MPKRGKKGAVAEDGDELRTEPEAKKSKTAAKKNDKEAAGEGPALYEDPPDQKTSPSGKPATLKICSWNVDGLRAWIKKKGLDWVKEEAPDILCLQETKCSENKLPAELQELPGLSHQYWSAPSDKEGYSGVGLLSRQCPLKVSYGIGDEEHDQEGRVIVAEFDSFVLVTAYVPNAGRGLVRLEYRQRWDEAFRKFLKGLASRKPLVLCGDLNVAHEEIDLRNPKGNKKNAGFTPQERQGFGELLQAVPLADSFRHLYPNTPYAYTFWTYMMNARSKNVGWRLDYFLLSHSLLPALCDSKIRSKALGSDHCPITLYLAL
Chain of Alpha-galactosidase A (Homo sapiens) (P06280 whole entry, looked up): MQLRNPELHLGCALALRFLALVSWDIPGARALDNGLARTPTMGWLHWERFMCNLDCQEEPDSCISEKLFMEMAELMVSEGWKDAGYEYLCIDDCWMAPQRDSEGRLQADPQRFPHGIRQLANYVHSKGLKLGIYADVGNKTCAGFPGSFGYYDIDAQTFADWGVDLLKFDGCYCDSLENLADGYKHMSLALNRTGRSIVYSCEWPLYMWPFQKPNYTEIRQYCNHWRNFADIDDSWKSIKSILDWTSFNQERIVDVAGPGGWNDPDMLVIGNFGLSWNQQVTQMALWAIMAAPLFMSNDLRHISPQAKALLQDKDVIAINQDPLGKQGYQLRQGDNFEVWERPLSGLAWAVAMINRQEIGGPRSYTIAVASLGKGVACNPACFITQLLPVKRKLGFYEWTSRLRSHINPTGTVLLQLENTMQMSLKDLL

Consider `CN(C)CCC(c1ccccc1)c1ccccn1` (centres undefined), for which the Potency entry in experiment [1], in [3], in [4], in experiment [5], in [6] and in experiment [7] was “inactive” in each case. For the same molecule, the Potency entry in experiment [8], in experiment [9], in [10], in experiment [11], in experiment [12] and in experiment [13] was “inactive” each time. Besides, in experiment [14], the Potency entry is “inactive”. Moreover, the call in experiment [2], in [16] and in [17] was inactive. Further, in experiment [15] (at 57.5 µM (top of the series)), the activity change, negative = inhibition is 5.69% (inactive). Also, the max response in experiment [15] (setting [20]) was 23.2%; in experiment [15] (setting [21]) it was 33.1%.
For `CCN(CC)C(=O)c1ccc(O)c(OC)c1`, the call in [18], in [19], in experiment [16] and in [17] was inactive. Moreover, the activity change, negative = inhibition in experiment [15] (at 25.7 µM (top of the series)) was 0.695% (inactive). Also, the max response in experiment [15] (setting [20]) was determined as 14.3%; in experiment [15] (setting [21]), 14.5%.
Regarding `CCN(CC)CCNC(=O)c1ccc(N)cc1`, the outcome in experiment [18], in experiment [19], in experiment [16] and in experiment [17] was inactive.
With `COc1ccc(Cc2nccc3cc(OC)c(OC)cc23)cc1OC`, the result in [18] and in [19] was inactive.
With `CC(C)NCC(O)COc1cccc2[nH]ccc12` (centres undefined), the molecule was called inactive in experiment [18], in experiment [19], in [16] and in experiment [17]. The activity change, negative = inhibition in experiment [15] (at 57.5 µM (top of the series)) is 10.5% (inactive). The max response is -0.51% in experiment [15] (setting [20]) and 13.4% in experiment [15] (setting [21]).
In the case of `O=c1[nH]cnc2c1ncn2[C@H]1CC[C@@H](CO)O1`, the Potency result in experiment [1], in experiment [3], in experiment [4], in experiment [5], in experiment [6] and in [7] was “inactive” each time. The Potency entry in experiment [8], in [9], in experiment [10], in experiment [11], in [12] and in experiment [13] was “inactive” in each case. The Potency result in [14] was “inactive”. Also, the call in experiment [2] was inactive.
As to `O=C(O)CCc1nc(-c2ccccc2)c(-c2ccccc2)o1`, the outcome in [18], in experiment [19], in experiment [16] and in [17] was inactive. In experiment [15] (at 25.7 µM (top of the series)), the activity change, negative = inhibition is 0.686% (inactive). Moreover, the max response came to 0.745% in experiment [15] (setting [20]) and 2.18% in experiment [15] (setting [21]).
Consider `CC(=O)N[C@@H](CS)C(=O)O`, for which the result in experiment [18], in [19], in experiment [16] and in experiment [17] was inactive.
As for `COc1cccc(-c2cc(=O)c3ccccc3o2)c1N`, the call in experiment [18], in [19], in [16] and in experiment [17] was inactive. Besides, in [15] (at 57.5 µM (top of the series)), the activity change, negative = inhibition is 1.98% (inactive). The values for the max response in experiment [15] (setting [20]) and in experiment [15] (setting [21]) were 13.8% and 15.5%, respectively.
In the case of `O=C(O)Cc1cccc2ccccc12`, the Potency result in experiment [1], in [3], in experiment [4], in experiment [5], in experiment [6] and in experiment [7] was “inactive” each time. The Potency entry in [8], in experiment [9], in experiment [10], in experiment [11], in experiment [12] and in [13] was “inactive” each time. For the same molecule, the Potency entry in [14] was “inactive”. For the same molecule, in experiment [2], the molecule was called inactive.
Regarding `CC(C)(C)c1ccc(C(O)CCCN2CCC(C(O)(c3ccccc3)c3ccccc3)CC2)cc1` (centres undefined), the molecule was called inactive in [18], in experiment [19], in experiment [16] and in [17]. Besides, the activity change, negative = inhibition in experiment [15] (at 57.5 µM (top of the series)) is -1.34% (inactive). Also, the values for the max response in experiment [15] (setting [20]) and in experiment [15] (setting [21]) were -10.3% and -13.9%, respectively.
As to `O=C(O)c1cc(O)c2c(c1)C(=O)c1cccc(O)c1C2=O`, the Potency entry in [6], in [7], in experiment [8], in [9], in experiment [10] and in experiment [11] was “inactive” throughout. The Potency result in [12], in [13] and in experiment [14] was “inactive” each time. The activity change, negative = inhibition in experiment [15] (at 57.5 µM (top of the series)) is 8.11% (inactive). Also, the max response was determined as 13.4% in [15] (setting [20]) and 21.8% in experiment [15] (setting [21]).
